Cdc42 wt = modulators of GTP binding to wildtype Cdc42, primary screen, biochemical, multiplex bead flow cytometry, Bodipy-GTP; Cell division control protein 42 homolog (Homo sapiens), P60953; GST-Cdc42 beads; actives lie on both sides; percent activity (GTP binding), % at 10 µM; actives 0.2% (n = 190,000);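 active = percent activity GTP binding at least 20 points away from the 100% baseline, either down as inhibitor or up as activator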;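 note: median bead fluorescence of bound Bodipy-FL-GTP at 100 nM; 0% = excess unlabeled GTP control and 100% = no compound control; below 100% means less GTP binding so inhibitor and above means activator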
Target sequence (P60953 whole entry, looked up): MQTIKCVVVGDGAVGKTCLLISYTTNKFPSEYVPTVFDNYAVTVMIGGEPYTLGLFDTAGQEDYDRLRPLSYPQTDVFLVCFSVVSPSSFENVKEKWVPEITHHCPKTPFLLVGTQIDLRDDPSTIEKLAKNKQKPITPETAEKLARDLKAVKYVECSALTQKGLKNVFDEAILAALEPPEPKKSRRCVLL
Rab2 wt GTP = modulators of GTP binding to Rab2A wildtype, primary screen, biochemical, dog, bead-based flow cytometry, multiplex. Ras-related protein Rab-2A (Canis lupus familiaris), P61105. GST-Rab2 wt beads, Bodipy-GTP binding. GTP binding activity, % at 10 µM. actives 0.19% (n = 190,000);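 active = GTP binding activity at least 20 points away from 100%, either lowered or raised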;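 note: 0% = beads with excess unlabeled GTP and 100% = no-compound control corrected for plate trend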
Rac1 act GTP bind = GTP binding modulators of activated mutant Rac1, primary screen, biochemical, bead-based flow cytometry, multiplex, fluorescent GTP; Ras-related C3 botulinum toxin substrate 1 (Homo sapiens), P63000; GST-Rac1 activated beads; actives lie on both sides; 100% means binding = to untreated wells; percent activity (GTP binding), % at 10 µM; actives 0.11% (n = 190,000);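 active = GTP binding at least 20 percentage points away from the 100% baseline, in either direction, so actives lie on both sides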
Rab7 wt modul = modulators of GTP binding to Rab7, primary screen, biochemical, wildtype, multiplex bead flow cytometry; actives 0.055% (n = 190,000); AID 758, 2007; GST-Rab7 beads, fluorescent GTP binding; actives lie on both sides; untreated = 100%, excess cold GTP = 0%; GTP binding activity (percent of control), % at 10 µM; Rab7 GTPase wild type (dog), Bodipy-FL-GTP binding;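 active = fluorescent GTP binding to Rab7 beads changed by at least 20 points from the 100% baseline, either direction, mostly lower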;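 note: median green fluorescence of bound Bodipy-FL-GTP per Rab7 bead population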
HRas wt GTP bind = modulators of GTP binding to HRas wildtype, primary screen, biochemical, bead-based flow cytometry, multiplex; GTPase HRas (Homo sapiens), P01112; actives 0.14% (n = 190,000); GST-Ras wt beads, Bodipy-FL-GTP binding; actives lie on both sides; GTP binding activity, % at 10 µM;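 active = GTP binding activity at least 20% away from the 100% baseline, either lowered as inhibitor or raised as activator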;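 note: 0% = unlabeled GTP competition control and 100% = no-compound control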
Target sequence (P01112 whole entry, looked up): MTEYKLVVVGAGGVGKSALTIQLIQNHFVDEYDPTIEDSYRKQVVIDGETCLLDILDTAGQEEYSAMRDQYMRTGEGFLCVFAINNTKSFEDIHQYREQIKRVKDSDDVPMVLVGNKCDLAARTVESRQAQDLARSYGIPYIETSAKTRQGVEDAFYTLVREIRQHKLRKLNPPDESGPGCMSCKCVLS
Rac1 wt modul = wildtype Rac1 GTP binding modulators, primary screen, biochemical, GST-Rac1 beads, flow cytometry, multiplex. Ras-related C3 botulinum toxin substrate 1 (Homo sapiens), P63000. fluorescent GTP binding; actives lie on both sides; 0 = cold GTP competed, 100 = untreated. GTP binding activity (% of control), % at 10 µM. actives 0.27% (n = 190,000). AID 757, 2007;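 active = GTP binding activity at least 20 points away from the 100% control level, either lower or higher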
Numbers without * were called inactive; . = not tested or not shown; [ ] = remark or other dose. An excerpt weighted towards active compounds, which were near 0.4% of everything screened.

SMILES	Cdc42 wt	Rab2 wt GTP	Rac1 act GTP bind	Rab7 wt modul	HRas wt GTP bind	Rac1 wt modul
N#Cc1c(Nc2ccccc2)c(/C=N/N=C/c2ccccc2)c[nH]c1=O	81	81	88	81	76*	75*
COc1ccc(N(CC(=O)Nc2cccc(C)c2C)S(=O)(=O)c2c(C)n[nH]c2C)cc1	83	79*	88	87	84	81
CCOc1ccc(S(=O)(=O)N(C)c2ccc(OCC(=O)Nc3nc(-c4cc(OC)ccc4OC)cs3)cc2)cc1	98	96	95	99	95	99
COc1cccc2sc(Nc3nc(-c4ccccn4)cs3)nc12	88	83	90	88	85	79*
O=C(CCNS(=O)(=O)c1cccc2nsnc12)N1CCN(c2ccccn2)CC1	122*[activator]	110	109	104	107	138*[activator]
CNC(=O)CSc1nc2[nH]ncc2c(=O)[nH]1	94	98	93	103	98	94
Cc1nc2nc(SCC(=O)O)nn2c(C)c1Cc1c(F)cccc1Cl	72*	73*	70*	87	78*	78*
Cc1cc(C)n2nc(SCC(=O)Nc3ccccc3)nc2n1	97	97	96	96	96	99
O=c1nc2c(O)cccn2c2c1c(=O)[nH]c1ccccc12	70*	62*	77*	81	59*	61*
O=C(NCc1ccccc1Cl)C(=O)NCC(c1ccco1)N1CCOCC1 (centres undefined)	97	98	97	105	97	98
S=C(NCc1ccccc1)N1CCn2cccc2C1c1cccnc1 (centres undefined)	98	96	95	97	98	97
COc1ccccc1-c1c(C)[nH]n2c(=O)c(Cc3ccccc3)c(C)nc12	100	96	95	94	95	98
CCCCn1c(O)c(N=NC(=O)c2ccccc2NS(=O)(=O)c2cccs2)c2ccccc21	82	81	78*	91	86	81
COc1ccccc1Nc1nc(-c2c(C)nc3ncccn23)cs1	66*	62*	79*	82	62*	63*
Cn1cc(C(=O)N2CCc3ccccc3C2)c(=O)c2cc(S(=O)(=O)N3CCCCC3)ccc21	110	111	103	104	111	121*[activator]
CCOC(=O)c1sc(NC(=O)CSc2nnc(Cc3ccccc3)o2)c(C#N)c1C	85	78*	76*	83	83	81
CCNc1cc2n(c(=O)n1)CCc1cc(OC)c(OC)cc1-2	88	86	87	87	86	86
Cn1c(=O)c2cc(S(=O)(=O)NCCC(=O)NCc3ccccc3Cl)ccc2n(C)c1=O	68*	64*	85	91	68*	89
COc1ccc(CCNc2nc(=S)[nH]c3cc(OC)c(OC)cc23)cc1OC	49*	47*	67*	74*	48*	71*
C/C(=N\NC(=O)c1ccc(Cl)c(S(=O)(=O)Nc2ccccc2Cl)c1)c1ccncc1	86	86	87	91	87	73*
O=C(CCN1C(=O)C2CCCCC2C1=O)Nc1ccc(F)c(F)c1F (centres undefined)	99	101	93	103	98	98
O=C(Nc1nc2ccccc2[nH]1)c1ccc(F)cc1	103	101	103	97	101	103
CCn1c2ccccc2c2nc3cc(C(=O)O)ccc3nc21	83	84	87	98	85	77*
Cc1ccccc1-c1nnc(-c2ccc(Cl)cc2)o1	101	98	97	97	98	99
Cc1ccc2nc(CSc3nc(C)cc(C)c3C#N)[nH]c2c1	114	101	105	102	107	122*[activator]
SMILES	Cdc42 wt	Rab2 wt GTP	Rac1 act GTP bind	Rab7 wt modul	HRas wt GTP bind	Rac1 wt modul
N=c1oc2ccc3ccccc3c2cc1-c1nc(-c2ccccc2)cs1	83	79*	82	92	82	79*
CC(C)c1nc2oc3c(=O)[nH]cnc3c2c2c1CCC2	70*	73*	82	81	74*	79*
COc1c(C)cccc1C(=O)NC(=S)Nc1ccc2c(c1)Cc1ccccc1-2	77*	75*	74*	83	83	77*
Cc1ccc(N=Nc2c(N)[nH]n3c(=O)c4c(nc23)CCCC4)cc1	86	82	86	91	86	75*
O=C(O)CCSc1nc2ccccc2s1	99	98	95	95	97	100
N#CCCn1c(SCC(=O)Nc2ccc(N3CCOCC3)cc2)nc2ccccc21	99	101	101	97	101	102
O=S(=O)(Nc1nc2ccccc2[nH]1)c1ccc2ccccc2c1	94	93	90	92	93	95
O=S(=O)(Nc1cc(Sc2ncn[nH]2)c(O)c2ccccc12)c1ccccc1	95	91	89	91	92	78*
O=C(CCCCCNc1nc(=S)[nH]c2ccccc12)N1CCN(c2ccccn2)CC1	91	91	98	94	91	91
O=C(COC(=O)c1ccc(O)cc1)Nc1ccc(Cl)cc1	97	94	95	91	95	97
COc1cccc(CN(C(=O)Cn2nnc(-c3ccccc3F)n2)C(C(=O)NC(C)(C)C)c2ccncc2)c1 (centres undefined)	96	95	97	96	96	98
N#CC1=C(N)N(c2ncn[nH]2)C2=C(C(=O)CCC2)C1c1ccc(F)cc1 (centres undefined)	99	102	101	103	102	103
Clc1ccc(-c2ccc(/C=N/Nc3nncc(-c4ccccc4)n3)o2)cc1	98	96	94	92	96	94
O=C(Nc1cccc(-c2nnc(-c3ccco3)o2)c1)c1ccccc1	83	85	90	89	84	76*
CCc1ccc(NC(=O)c2cc3c(C)nc4ccccc4c3o2)cc1	85	85	89	91	87	75*
CCCOc1ccc(C(CC(=O)O)NC(=O)c2sc3ccccc3c2Cl)cc1 (centres undefined)	72*	75*	69*	93	77*	76*
COc1ccc(CC2(CO)CCN(S(=O)(=O)c3c(C)nn(C)c3Cl)CC2)cc1	98	96	95	96	96	99
CN1CCN(CCC(=O)N2c3ccccc3Sc3ccc(Cl)cc32)CC1	104	98	97	98	100	102
